Assay [1] deals with Cytochrome P450 3A7 (Homo sapiens) (UniProt P24462). In words: Cytochrome P450 family 3 subfamily A member 7 (CYP3A7) small molecule antagonists: luciferase biochemical qHTS assay (AID 1963596). Further: nearly all actives have a fitted effect of over 40% in size. Further: potency means the concentration at half of the fitted maximal effect. The method in brief: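 Enzyme-substrate mix + cpd (DMSO), 10 min RT; + NADPH regen system, 1 h RT; + luciferin detection reagent, 20 min RT; luminescence read. Proluciferin substrate, P450-Glo format, 1536-well qHTS.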
Background: qHTS replaces the single test concentration by a dilution series.

Assay [2] can be described thus: Viability qHTS for spleen associated tyrosine kinase inhibitor (SYKi) naive MV4-11 cells (AID 1963823). Further: nearly all actives have a fitted effect of over 40% in size. Further: potency means the concentration at half of the fitted maximal effect. A digest of the protocol:
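SYKi-naive MV4-11 AML cells, 500 per well, were exposed to library compounds for 72 hr at 37 C, 5% CO2. Viability was then read by CellTiter-Glo luminescence after 10 min at room temperature.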

The nature of assay [3]: Viability qHTS for spleen associated tyrosine kinase inhibitor (SYKi) drug resistant MV4-11 cells (AID 1963824). Further: nearly all actives have a fitted effect of over 35% in size. Further: potency means the concentration at half of the fitted maximal effect. A digest of the protocol:
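CellTiter-Glo luminescence, read 10 min after reagent addition, reports viability after a 72 hr compound exposure. Cells are an MV4-11 line made resistant to SYK inhibition, seeded at 500 per well onto compound-containing plates.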

Assay [4] in a line: Cellular viability qHTS for adrenocortical cancer (ACC) cell line NCI-H295R (AID 1963990). Further: nearly all actives have a fitted effect of over 60% in size. Further: potency means the concentration at half of the fitted maximal effect. A digest of the protocol:
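Luminescent ATP read-out (CellTiter-Glo, 20 min RT) after 48 h drug exposure of NCI-H295R cells; a titration up to 46 uM final. Data normalized to doxorubicin (100% inhibition) and DMSO (0%); 4-parameter fit gives IC50, max response.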

Assay [5] can be described thus: Cellular viability qHTS for adrenocortical cancer (ACC) cell line SW-13 (AID 1963989).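 Further: cells grown in serum-free medium with ITS supplement; on the % scale 0 is the no-effect control and ±100 the full control effect; nearly all actives have a fitted effect of over 65% in size.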 Particulars: SW-13 ACC cells viability, CellTiter-Glo, 48 h; activity (max response): hits give low values. A digest of the protocol: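 SW-13 cells in ITS-supplemented serum-free DMEM were plated overnight, then exposed for 48 h at 37C to compound titrations (up to 46 uM final). Viability was read by CellTiter-Glo luminescence; four-parameter logistic fits gave IC50 and efficacy.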

A short description of assay [6]: Quantitative highthroughput screen to assess conditional lethalithy of NOMO1 cells grown in RPMI1640 with untreated serum (RPMI+s) (AID 1963876). Further: nearly all actives have a fitted effect of over 35% in size. Further: potency means the concentration at half of the fitted maximal effect.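 On Viability: 100% = DMSO wells and 0% = empty wells without cells.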 A digest of the protocol: (§1)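 Each medium arm—HPLM with 10% dialyzed FBS, or RPMI1640 with 5 mM glucose and 10% untreated or dialyzed FBS—was screened against an 11-point, 3-fold compound titration for 48 h at 37 °C, with CellTiter-Glo luminescence as endpoint.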

Assay [7] is described as follows: Quantitative highthroughput screen to assess conditional lethalithy of NOMO1 cells grown in RPMI1640 with dialyzed fetal bovine serum (RPMI+ds) (AID 1963877). Further: nearly all actives have a fitted effect of over 30% in size. Further: potency means the concentration at half of the fitted maximal effect.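 On Viability: series mostly up to about 46 µM; 100% = DMSO control wells and 0% = empty wells.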 A digest of the protocol: as §1
Assay [8] can be described thus: Quantitative highthroughput screen to assess conditional lethalithy of NOMO1 cells grown in Human Plasma-Like Medium with dialyzed fetal bovine serum (HPLM+ds) (AID 1963878). Further: nearly all actives have a fitted effect of over 35% in size. Further: potency means the concentration at half of the fitted maximal effect.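 On Viability: 100% = DMSO wells and 0% = empty wells on each plate.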 The method in brief:
as §1

Assay [9] in a line: Quantitative highthroughput screen to assess conditional lethalithy of P12 Ichikawa cells grown in Human Plasma-Like Medium with dialyzed fetal bovine serum (HPLM+ds) (AID 1963879). Further: nearly all actives have a fitted effect of over 35% in size. Further: potency means the concentration at half of the fitted maximal effect. On Viability: series mostly up to about 46 µM. Particulars: Potency: viability. A digest of the protocol: as §1
Assay [10] is described as follows: Quantitative highthroughput screen to assess conditional lethalithy of P12 Ichikawa cells grown in RPMI1640 with dialyzed fetal bovine serum (RPMI+ds) (AID 1963880). Further: nearly all actives have a fitted effect of over 35% in size. Further: potency means the concentration at half of the fitted maximal effect.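 On Viability: 100% = DMSO wells and 0% = empty wells on each plate.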 Particulars: Potency: P12-Ichikawa viability. The method in brief: as §1
Assay [11] is described as follows: Quantitative highthroughput screen to assess conditional lethalithy of P12 Ichikawa cells grown in RPMI1640 with untreated serum (RPMI+s) (AID 1963881). Further: nearly all actives have a fitted effect of over 35% in size. Further: potency means the concentration at half of the fitted maximal effect.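 On Viability: series mostly up to about 46 µM; 100% = DMSO wells and 0% = empty wells without cells.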 Particulars: Potency: viability. A digest of the protocol:
as §1

The nature of assay [12]: Quantitative highthroughput screen to assess conditional lethalithy of SEM cells grown in Human Plasma-Like Medium with dialyzed fetal bovine serum (HPLM+ds) (AID 1963882). Further: nearly all actives have a fitted effect of over 35% in size. Further: potency means the concentration at half of the fitted maximal effect. On Viability: series mostly up to about 46 µM. A digest of the protocol:
as §1

A short description of assay [13]: Quantitative highthroughput screen to assess conditional lethalithy of SEM cells grown in RPMI1640 with unreated serum (RPMI+s) (AID 1963883). Further: nearly all actives have a fitted effect of over 35% in size. Further: potency means the concentration at half of the fitted maximal effect.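 On Viability: 100% = DMSO wells and 0% = empty wells without cells.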 The method in brief: as §1
Assay [14] can be described thus: Quantitative highthroughput screen to assess conditional lethalithy of SEM cells grown in RPMI1640 with dialyzed fetal bovine serum (RPMI+ds) (AID 1963884). Further: nearly all actives have a fitted effect of over 35% in size. Further: potency means the concentration at half of the fitted maximal effect.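 On Viability: series mostly up to about 46 µM; 100% = DMSO control wells and 0% = empty wells without cells.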 The method in brief: as §1

Values joined by “and” are separate entries in the source; they are usually repeats but may differ in a detail not shown here. Identical values can stand only once. Records with an inconclusive call do not appear. Values without a mark were called inactive. Active and inactive are the calls of the source. The call rests on the fitted dose curve; in most records, active means well fitted curve in the direction sought with a large enough effect; inconclusive means small, poorly fitted or top-dose-only effect, or another doubt; inactive means no such curve, though single readings can be large; an effect the other way counts as inactive or inconclusive.

Drawing on PubChem BioAssay (NCATS), this text covers Potency and activity (max response) for 24 compounds.

Chain of Cytochrome P450 3A7 (Homo sapiens) (P24462 whole entry, looked up): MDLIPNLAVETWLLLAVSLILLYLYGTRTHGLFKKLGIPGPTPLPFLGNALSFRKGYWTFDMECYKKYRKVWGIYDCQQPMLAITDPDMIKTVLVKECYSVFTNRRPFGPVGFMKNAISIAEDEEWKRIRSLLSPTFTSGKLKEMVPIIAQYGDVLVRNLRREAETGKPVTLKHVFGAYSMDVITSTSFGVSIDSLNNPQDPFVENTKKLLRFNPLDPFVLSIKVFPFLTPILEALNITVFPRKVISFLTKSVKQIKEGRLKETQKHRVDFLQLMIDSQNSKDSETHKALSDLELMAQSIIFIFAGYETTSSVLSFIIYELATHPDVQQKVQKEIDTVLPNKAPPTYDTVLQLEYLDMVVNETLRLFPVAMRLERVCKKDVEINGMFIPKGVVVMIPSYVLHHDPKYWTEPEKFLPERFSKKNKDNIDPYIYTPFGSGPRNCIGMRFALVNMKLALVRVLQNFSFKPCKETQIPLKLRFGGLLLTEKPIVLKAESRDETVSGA

For `C=CCOc1ccccc1OCC(O)CNC(C)C` (stereo not given), the Potency result in [1], in assay [2], in assay [3] and in assay [4] was “inactive” each time.
With `Cc1[nH]c(C)c(Cl)c(=O)c1Cl`, the Potency result in assay [1], in assay [2], in assay [3] and in [4] was “inactive” each time.
Consider `Cc1nc(NC(=O)N2CCC[C@H]2C(N)=O)sc1-c1ccnc(C(C)(C)C(F)(F)F)c1`, for which the Potency entry in assay [1] is “inactive”. Also, the Potency in assay [2] is 13 µM (active); in assay [3], 11.6 µM (active) and 16.6 µM (active); in [4] it was 11.2 µM (active).
In the case of `O=C1NS(=O)(=O)c2ccccc21`, the Potency result in assay [1] and in [2] was “inactive” each time. The activity (max response) in assay [5] is 0.607%.
Turning to `OC(CN1CCC(Cc2ccc(F)cc2)CC1)c1ccc(Cl)cc1` (stereo not given), the Potency entry in assay [1], in assay [6], in assay [7], in assay [8], in assay [9] and in assay [10] was “inactive” each time. Besides, the Potency entry in assay [11], in [12], in assay [13] and in [4] was “inactive” each time. Moreover, in assay [2], the Potency was 5.31 µM (active). The activity (max response) in assay [5] is -8.69%.
In the case of `CN1CCN(c2cc3c(nn2)Oc2ccccc2N3C)CC1`, the Potency entry in assay [1], in [2], in [3] and in [4] was “inactive” each time.
Consider `NC(CS)C(=O)O` (stereo not given), for which the Potency entry in [1] and in assay [2] was “inactive” each time. In addition, the activity (max response) in assay [5] is 12.6%.
In the case of `CCCCCCCCCCCC(=O)[O][Sn]([CH2]CCC)([CH2]CCC)[O]C(=O)CCCCCCCCCCC`, the Potency in assay [1] is 19.5 µM (active). Moreover, the Potency entry in assay [2] is “inactive”. In addition, in assay [5], the activity (max response) was 2.55%.
Consider `Cc1c[nH]c2ccccc12`, for which the Potency entry in assay [1] and in [2] was “inactive” each time. For the same compound, the activity (max response) in [5] is 13.2%.
For `NC(=O)OCC(COC(N)=O)c1ccccc1`, the Potency result in [1], in [2], in [6], in [7], in assay [8] and in [9] was “inactive” each time. Moreover, the Potency result in assay [10], in assay [11], in assay [12], in assay [13] and in assay [4] was “inactive” throughout. Further, the activity (max response) in [5] was 2.38% and -8.33%.
With `CN(c1nccc(=O)[nH]1)C1CCN(c2nc3ccccc3n2Cc2ccc(F)cc2)CC1`, the Potency result in assay [1], in assay [2], in assay [6], in assay [7], in [9] and in [10] was “inactive” each time. Moreover, the Potency result in assay [11], in assay [13], in assay [14] and in assay [4] was “inactive” throughout. Besides, the activity (max response) in [5] is 5.56%.
As to `CCCCCCCCCCCCCC(=O)OC(C)C`, the Potency entry in [1], in assay [2], in assay [3] and in assay [4] was “inactive” each time.
Consider `Nc1cccc2c1CN(C1CCC(=O)NC1=O)C2=O` (stereo not given), for which the Potency result in [1], in assay [6], in [7], in assay [8], in assay [9] and in [11] was “inactive” in each case. The Potency entry in assay [12], in assay [14] and in assay [4] was “inactive” throughout. The Potency in assay [2] was 4.22 µM (active). The activity (max response) in [5] is -7.43%.
On to `CCOC(=O)c1ccc(OCCN2C[C@H](O)[C@@H](O)[C@H](O)[C@H]2CO)cc1`, for which the Potency result in assay [1], in assay [2], in assay [3] and in [4] was “inactive” in each case.
For `C[C@H](NC(CCc1ccccc1)C(=O)O)C(=O)N1CCC[C@H]1C(=O)O` (stereo not given in full), the Potency entry in [1] and in assay [2] was “inactive” throughout. Further, the activity (max response) in assay [5] is 8.08%.
On to `CCN(C)C(=O)Oc1cccc([C@H](C)N(C)C)c1`, for which the Potency result in assay [1], in assay [2], in assay [6], in [7], in assay [8] and in assay [9] was “inactive” each time. Besides, the Potency result in assay [10], in assay [12], in [13], in assay [14] and in assay [4] was “inactive” in each case. In addition, the activity (max response) in assay [5] was 11.5%.
Take `CCC1(C)CC(=O)NC1=O` (stereo not given): the Potency entry in assay [1], in assay [2], in assay [6], in assay [8], in [9] and in assay [10] was “inactive” in each case. Besides, the Potency entry in assay [11], in assay [12], in assay [13] and in assay [4] was “inactive” throughout. Besides, the activity (max response) in [5] is 14.5% and 4.04%.
For `CCCCOc1ccc(C(=O)Nc2ccc(F)cc2F)cc1`, the Potency entry in [1], in assay [2], in assay [6], in [7], in assay [9] and in assay [10] was “inactive” in each case. Also, the Potency entry in [11] and in assay [14] was “inactive” in each case. Further, in [5], the activity (max response) is -9.55%.
Turning to `C[C@@H](CN1CC(=O)NC(=O)C1)N1CC(=O)NC(=O)C1`, the Potency entry in [1], in assay [2] and in assay [4] was “inactive” throughout. Further, the Potency was 0.469 µM (active) in assay [6]; 0.332 µM (active) in [7]; 0.148 µM (active) in assay [8]; 0.372 µM (active) in [9]; 0.59 µM (active) in assay [10]; 0.833 µM (active) in assay [11]. Besides, the Potency in assay [12] is 0.0935 µM (active); in [13] it was 0.0662 µM (active); in [14], 0.0743 µM (active). The activity (max response) in [5] was 3.22% and 6.64%.
Turning to `C=CCc1ccccc1OCC(O)CNC(C)C` (stereo not given), the Potency result in [1] and in assay [2] was “inactive” in each case. In assay [5], the activity (max response) was 1.07%.
Take `CN(C)C(=O)Oc1cccc([N+](C)(C)C)c1`: the Potency entry in assay [1] and in assay [2] was “inactive” throughout. The activity (max response) in assay [5] is 16.2%.
Take `O=c1[nH]cnc2c1ncn2[C@H]1CC[C@@H](CO)O1`: the Potency entry in assay [1], in assay [2] and in assay [4] was “inactive” in each case. The values for the Potency in assay [10] and in assay [12] were 16.6 µM (active) and 18.7 µM (active), respectively. Further, in assay [5], the activity (max response) is 1.58%.
`CCOC(=O)c1ncn2c1CN(C)C(=O)c1cc(F)ccc1-2`: the Potency result in assay [1], in assay [2], in assay [6], in assay [7] and in assay [4] was “inactive” each time. Besides, the values for the Potency in assay [8] and in assay [9] were 20.9 µM (active) and 3.72 µM (active), respectively. In assay [5], the activity (max response) is 10.7% and 8.93%.
Regarding `CC(C)Cc1ccc(C(C)C(=O)O)cc1` (stereo not given), the Potency result in assay [1], in assay [2], in assay [7], in assay [8], in [9] and in [10] was “inactive” each time. Further, the Potency result in [11] and in [4] was “inactive” each time. Further, the Potency in assay [13] is 12.9 µM (active). Besides, the activity (max response) in assay [5] is 8.32% and 2.38%.
